FBW7 activator: human FBW7 E3 ligase activation, primary screen; actives 0.13% (n = 650,000); AlphaScreen FBW7–phospho-cyclin E peptide binding, activator screen; normalized activity (activation), % at 26.1 µM; Q969H0; in the data active = normalized activity above about 1.9%;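 also: purified mutant Fbw7 with reduced substrate affinity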
TEAD-YAP block: TEAD-YAP interaction inhibition. HEK-TIYL cells, TEAD-Gal4/YAP UAS-luciferase luminescence. inhibition, % at 9.12 µM. actives 1.4% (n = 640,000). AID 1259422; in the data active = inhibition above about 32%;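 also: 0% = median of test compound wells and 100% = reference inhibitor wells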
MITF primary: inhibitors of human MITF; O75030; AlphaScreen MITF homodimerization, bead proximity signal; inhibition, % at 2.6 µM; actives 0.91% (n = 650,000); AID 1259374; in the data active = inhibition above about 50%;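 also: 0% = vehicle wells with protein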
GPR151 activ: human GPR151 activation | Q8TDV0 | PathHunter beta-arrestin GPR151 cells, luminescence | activation, % at 11.2 µM | actives 1% (n = 650,000) | AID 1508602; in the data active = activation above about 4.9%;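 also: 0% = median of compound wells and 100% = cells with positive control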
Target sequence (Q8TDV0 whole entry, looked up): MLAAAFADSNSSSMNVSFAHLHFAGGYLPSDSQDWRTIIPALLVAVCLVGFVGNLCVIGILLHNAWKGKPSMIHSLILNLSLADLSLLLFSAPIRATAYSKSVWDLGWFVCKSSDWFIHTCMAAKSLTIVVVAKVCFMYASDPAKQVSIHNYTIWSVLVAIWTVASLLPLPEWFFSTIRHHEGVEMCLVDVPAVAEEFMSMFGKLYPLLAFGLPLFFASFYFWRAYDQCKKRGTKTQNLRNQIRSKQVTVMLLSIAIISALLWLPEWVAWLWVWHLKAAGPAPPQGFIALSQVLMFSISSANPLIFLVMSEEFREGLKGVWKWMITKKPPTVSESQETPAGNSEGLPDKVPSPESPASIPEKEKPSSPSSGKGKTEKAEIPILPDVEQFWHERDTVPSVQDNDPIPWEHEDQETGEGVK
GPR151 confirm: confirmation of human GPR151 activators | GPR151 PathHunter beta-arrestin cells, luminescence, 90 min; % of EA-reagent control over plate median | AID 1508609 | 6,700 tested, under 10 active | activation, % at 11.2 µM | shares compounds with GPR151 activ;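 active = mean percent activation across replicates above the confirmation screen cutoff of 4.91%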
GPR119 counter: counter-screen for GPR151 activators: effect on human GPR119. shares compounds with GPR151 activ. GPR119 PathHunter beta-arrestin cells, luminescence, 90 min; 0 = compound-well median, 100 = enzyme-acceptor control. activation, % at 11.2 µM. actives 0.3% (n = 6,700);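 active = mean percent activation in the counterscreen above 29.09%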;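 also: counterscreen on off-target GPR119 to flag nonselective hits from the GPR151 activator screen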
Active calls of the source: *; nt = no result given. This is a sample that favours compounds with a hit; in the whole collection about 3.4% have one here.

SMILES	FBW7 activator	TEAD-YAP block	MITF primary	GPR151 activ	GPR151 confirm	GPR119 counter
COc1ccc(S(=O)(=O)NCC2CCCN(CCCC3CCCC3)C2)cc1 (stereo unspecified)	0	4	-13	5.8*	0	3
COCCNc1ccc2ncc(-c3cccc(F)c3)n2n1	0	26	10	2	nt	nt
Cc1ccc(N(CC(=O)N2CCOCC2)S(=O)(=O)c2ccccc2)cc1	0	9	8	9.1*	0	-6
CCC(C)NC(=O)CNC(=O)c1nn(-c2ccc(OC)cc2)c(=O)c2ccccc12 (stereo unspecified)	0	9	19	0	nt	nt
CCOC(=O)C1=C(C)N=c2s/c(=C/c3ccc(-c4ccc(Br)cc4)o3)c(=O)n2C1c1ccc(N(C)C)cc1 (stereo unspecified)	0	6	-8	5.5*	0	-3
O=C(c1ccc(Br)cc1)C1C2C(=O)C3OCC(O3)C12 (stereo unspecified)	0	-23	-4	8.0*	1	14
CCN(CC)C(=O)C1CCCN(c2ccc([N+](=O)[O-])cc2[N+](=O)[O-])C1 (stereo unspecified)	0	9	-4	1	nt	nt
CCCNC(=O)Cn1cnc2c(nnn2-c2cc(C)cc(C)c2)c1=O	0	9	0	7.0*	0	-1
CCc1ccccc1NC(=O)c1ccc(F)c(S(=O)(=O)N2CCCCC2C)c1 (stereo unspecified)	0	-8	7	6.7*	-1	-15
C=CCOC(=O)C1C(c2ccc(F)cc2)c2c([nH][nH]c2=O)CC1(C)O (stereo unspecified)	1	8	10	0	nt	nt
CN(C)S(=O)(=O)c1ccc(NC(=O)/C=C/c2ccco2)cc1	0	-23	7	8.3*	1	4
CCCNc1ccc2ncc(-c3ccc(N4CCOCC4)cc3)n2n1	0	10	8	0	nt	nt
CCN(CCCNC(=O)c1c(C)cc(=O)oc1C)c1ccccc1	0	-10	3	5.1*	-1	-8
CC1(C)CC(=O)C2=C(C1)OC(c1ccc(Cl)cc1)C(C#N)=C2N (stereo unspecified)	0	6	-4	1	nt	nt
c1cc2c(cc1Nc1nc(N3CCOCC3)nc(N3CCOCC3)n1)OCO2	0	4	3	-1	nt	nt
CCCc1ccc(C(=O)Oc2ccc(-c3noc(-c4ccncc4)n3)cc2)nc1	1	-6	16	-1	nt	nt
O=C(NCC1CCCO1)c1cccnc1Nc1ccccc1F (stereo unspecified)	0	-4	-2	0	nt	nt
CN(C)c1ccc(CNC(C)(C)CO)cc1	1	2	14	5.1*	1	3
CCCCCCCC(=O)N/N=C/c1ccccc1OC	0	6	-4	17*	-1	-8
O=C1c2ccccc2C(=O)N1CCOc1ccccc1F	0	-69	-1	-3	nt	nt
COc1ccc(NC(=O)Cn2c(=O)oc3cc(S(=O)(=O)N4CCCC4)ccc32)cc1	0	14	5	5.0*	0	-2
COc1cc(CN2CCNC(=O)C2CC(=O)N(C)Cc2ccno2)cc(OC)c1 (stereo unspecified)	0	9	-1	6.1*	0	-2
Nc1ncc(S(=O)(=O)O)cc1Br	0	-11	6	1	nt	nt
O=S(=O)(c1cccs1)N(Cc1ccco1)C1CCN(CCc2cccs2)CC1	0	3	17	7.5*	-1	-13
Cc1cccc(NC(=O)C2CCCN(S(=O)(=O)c3c(C)[nH]c(=O)[nH]c3=O)C2)n1 (stereo unspecified)	0	-5	0	1	nt	nt
SMILES	FBW7 activator	TEAD-YAP block	MITF primary	GPR151 activ	GPR151 confirm	GPR119 counter
O=C1CC(c2nnc(Cc3ccccc3Cl)o2)CN1c1ccccc1 (stereo unspecified)	0	6	-12	5.5*	0	-10
CCn1c(-c2cccc(Cl)c2)n[nH]c1=S	0	5	12	-1	nt	nt
C/C(=N\Nc1nnc2c(n1)[nH]c1ccccc12)c1ccc([N+](=O)[O-])cc1	0	-26	7	5.9*	0	-16
CCN(CCO)c1ccc(NC2=C(NC(C)=O)C(=O)c3ccccc3C2=O)cc1	0	61*	8	5.1*	0	12
COc1ccc(C(=O)N2CCN(Cc3ccc(OC)c(Br)c3)CC2)cc1	1	4	43	-2	nt	nt
COc1cc(OC)cc(C(=O)N2CCN(Cc3cccc(Br)c3)CC2)c1	0	5	41	-2	nt	nt
Cc1[nH]c2ccc(F)cc2c1CCNC(=O)c1cccc([N+](=O)[O-])c1	0	-2	3	0	nt	nt
